Assay [1] is described as follows: small molecules captured by biotinylated probe aFSTL3 – biochemical, small-molecule microarray, fluorescence 635/667, stem cell growth factor project, primary screen (AID 1064).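 Note: measures binding of the biotinylated anti-FSTL3 antibody to printed compounds.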 As to conditions: higher = more signal.
The nature of assay [2]: binders from COS7 lysate, DM2A8 probe, primary screen, torsin A project, cell lysate, small-molecule microarray, fluorescence 635/667 (AID 1065). As to conditions: higher = more signal, COS7 lysate expressing mutant human TOR1A.
The nature of assay [3]: small molecules captured by biotinylated probe aFGF2 – biochemical, small-molecule microarray, fluorescence 635/667, stem cell growth factor project, primary screen (AID 1067).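 Note: measures binding of biotinylated aFGF2 protein to printed compounds on slides; z-score merges feature fluorescence and signal-to-noise across triplicate slides.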 As to conditions: higher = more signal.
A short description of assay [4]: small molecules captured by biotinylated probe aFGF10 – biochemical, small-molecule microarray, fluorescence 635/667, stem cell growth factor project, primary screen (AID 1071).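 Note: score merges 667 nm spot intensity and signal to noise from triplicate slides.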 As to conditions: higher = more signal.
The target in assay [5] is Neurogenic locus notch homolog protein 2 (Homo sapiens) (UniProt Q04721). The assay is described as follows: small molecules binding Notch2 protein – biochemical, small-molecule microarray, 635 nm fluorescence, stem cell growth factors, primary screen (AID 1073). As to conditions: higher = more signal.
The target of assay [6] is Pro-neuregulin-1, membrane-bound isoform (Homo sapiens) (UniProt Q02297). The assay is described as follows: small molecules binding neuregulin-1 protein – biochemical, small-molecule microarray, fluorescence 635/667, psychiatric disease protein project, primary screen (AID 1075).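 Note: score combines 667 nm spot fluorescence with signal to noise.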 The note with it: NRG1 binding, 635 nm fluorescence, higher = more signal.
Assay [7] has as its system Neuregulin-1 EGF-like domain. Kind of assay: small molecules binding NRG1 EGF domain – biochemical, small-molecule microarray, 635 nm fluorescence, primary screen (AID 1081).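 Note: binding of the protein to compounds printed on small-molecule microarray slides.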 As to conditions: higher = more signal.
Assay [8] can be described thus: FRG1 expression reporter modulators in myotubes – cell-based, C2C12 myotubes, firefly/Renilla luciferase, luminescence, FRG1 inhibition for FSHD, primary screen (AID 1084). As to conditions: FRG1 promoter luciferase, higher = more signal, called active from +8 up or from −8 down.
The nature of assay [9]: small molecules captured by biotinylated probe aFST – biochemical, small-molecule microarray, fluorescence 635/667, stem cell growth factor project, primary screen (AID 1086).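 Note: score merges 667 nm fluorescence with signal-to-noise of each printed compound spot.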 The note with it: higher = more signal.
A short description of assay [10]: binders of probe aHhip on microarray, primary screen, stem cell growth factor project, biochemical, small-molecule microarray, fluorescence 635/667 (AID 1087).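 Note: score merges spot fluorescence at 667nm with spot signal to noise ratio.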 The note with it: higher = more signal.
Assay [11] deals with PRMT1 (protein arginine N-methyltransferase 1). The assay is described as follows: small molecules binding arginine methyltransferase PRMT1 – biochemical, small-molecule microarray, 635 nm fluorescence, primary screen (AID 1088).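 Note: binding of Prmt1 protein to compounds spotted on small-molecule microarray slides.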 The note with it: higher = more signal.
Assay [12] can be described thus: growth effects on S. cerevisiae YJM789 – YJM789 clinical isolate, OD600, 24 h, basal, primary screen (AID 1089).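 Note: growth of clinical yeast isolate S. cerevisiae YJM 789 seeded 1000 cells per well; test concentration not given here.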 As to conditions: higher = more signal, called active from +8 up or from −8 down.
The nature of assay [13]: S. pombe growth modifiers, basal conditions – strain 972, OD600, 24 h, no modulator, primary screen (AID 1090).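 Note: basal condition with compound alone and no growth modifier present; test concentration not given here.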 As to conditions: S. pombe 972 growth, higher = more signal, called active from +8 up or from −8 down.
Assay [14] is described as follows: budding yeast growth modifiers under rapamycin – strain BY4716, OD600, 96 h, primary screen (AID 1091). Note: test concentration not given here. The note with it: S. cerevisiae BY4716 + rapamycin, higher = more signal, called active from +8 up or from −8 down.
The target in assay [15] is Torsin-1A-interacting protein 2 (Homo sapiens) (UniProt Q8NFQ8). The assay is described as follows: small molecules binding lysate-expressed LULL1 – cell lysate, human LULL1 lysate, 635/667 nm fluorescence, primary screen (AID 1092).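 Note: probe is lysate of COS7 cells overexpressing human LULL1; score merges per-feature 667 nm fluorescence with signal-to-noise.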 As to conditions: small-molecule microarray, hLULL1 lysate binding, 635 nm fluorescence; higher = more signal.
A short description of assay [16]: optical density change of DRC41 E. coli – strain DRC41, OD650, 24 h, E. coli filamentation project, primary screen (AID 1093).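 Note: MC1000 strain lacking acrAB efflux and sulA so SOS filamentation is blocked; test concentration not given here.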 The note with it: E. coli DRC41 growth, higher = more signal, called active from +8 up or from −8 down.
Assay [17] can be described thus: probe aLefty2 binding to arrayed compounds – biochemical, biotinylated probe, 635/667 nm fluorescence, primary screen (AID 1094).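 Note: score merges spot fluorescence near 667 nm with spot signal-to-noise ratio.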 The note with it: small-molecule microarray, higher = more signal.
For assay [18], the system named is Noggin (protein binding on small-molecule microarray). Kind of assay: small molecules binding Noggin protein – biochemical, 635/667 nm fluorescence, primary screen (AID 1095).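 Note: score merges 667 nm feature fluorescence with signal to noise over triplicate slides.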 The note with it: 635 nm fluorescence, higher = more signal.
Assay [19] has as its target Neurogenic locus notch homolog protein 3 (Homo sapiens) (UniProt Q9UM47). The assay is described as follows: small molecules binding NOTCH3 protein – biochemical, 635/667 nm fluorescence, primary screen (AID 1096). The note with it: small-molecule microarray, 635 nm fluorescence, higher = more signal.
Assay [20] in a line: probe aEGFR binding to arrayed compounds – biochemical, biotinylated probe, 635/667 nm fluorescence, primary screen (AID 1097).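 Note: probe is a biotinylated anti-EGFR antibody binding compounds printed on slides; score combines fluorescence near 667 nm and signal to noise of each spot.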 As to conditions: small-molecule microarray, higher = more signal.

The source made the active and inactive calls.

Sequence of Neurogenic locus notch homolog protein 2 (Homo sapiens) (Q04721 whole entry, looked up, canonical isoform): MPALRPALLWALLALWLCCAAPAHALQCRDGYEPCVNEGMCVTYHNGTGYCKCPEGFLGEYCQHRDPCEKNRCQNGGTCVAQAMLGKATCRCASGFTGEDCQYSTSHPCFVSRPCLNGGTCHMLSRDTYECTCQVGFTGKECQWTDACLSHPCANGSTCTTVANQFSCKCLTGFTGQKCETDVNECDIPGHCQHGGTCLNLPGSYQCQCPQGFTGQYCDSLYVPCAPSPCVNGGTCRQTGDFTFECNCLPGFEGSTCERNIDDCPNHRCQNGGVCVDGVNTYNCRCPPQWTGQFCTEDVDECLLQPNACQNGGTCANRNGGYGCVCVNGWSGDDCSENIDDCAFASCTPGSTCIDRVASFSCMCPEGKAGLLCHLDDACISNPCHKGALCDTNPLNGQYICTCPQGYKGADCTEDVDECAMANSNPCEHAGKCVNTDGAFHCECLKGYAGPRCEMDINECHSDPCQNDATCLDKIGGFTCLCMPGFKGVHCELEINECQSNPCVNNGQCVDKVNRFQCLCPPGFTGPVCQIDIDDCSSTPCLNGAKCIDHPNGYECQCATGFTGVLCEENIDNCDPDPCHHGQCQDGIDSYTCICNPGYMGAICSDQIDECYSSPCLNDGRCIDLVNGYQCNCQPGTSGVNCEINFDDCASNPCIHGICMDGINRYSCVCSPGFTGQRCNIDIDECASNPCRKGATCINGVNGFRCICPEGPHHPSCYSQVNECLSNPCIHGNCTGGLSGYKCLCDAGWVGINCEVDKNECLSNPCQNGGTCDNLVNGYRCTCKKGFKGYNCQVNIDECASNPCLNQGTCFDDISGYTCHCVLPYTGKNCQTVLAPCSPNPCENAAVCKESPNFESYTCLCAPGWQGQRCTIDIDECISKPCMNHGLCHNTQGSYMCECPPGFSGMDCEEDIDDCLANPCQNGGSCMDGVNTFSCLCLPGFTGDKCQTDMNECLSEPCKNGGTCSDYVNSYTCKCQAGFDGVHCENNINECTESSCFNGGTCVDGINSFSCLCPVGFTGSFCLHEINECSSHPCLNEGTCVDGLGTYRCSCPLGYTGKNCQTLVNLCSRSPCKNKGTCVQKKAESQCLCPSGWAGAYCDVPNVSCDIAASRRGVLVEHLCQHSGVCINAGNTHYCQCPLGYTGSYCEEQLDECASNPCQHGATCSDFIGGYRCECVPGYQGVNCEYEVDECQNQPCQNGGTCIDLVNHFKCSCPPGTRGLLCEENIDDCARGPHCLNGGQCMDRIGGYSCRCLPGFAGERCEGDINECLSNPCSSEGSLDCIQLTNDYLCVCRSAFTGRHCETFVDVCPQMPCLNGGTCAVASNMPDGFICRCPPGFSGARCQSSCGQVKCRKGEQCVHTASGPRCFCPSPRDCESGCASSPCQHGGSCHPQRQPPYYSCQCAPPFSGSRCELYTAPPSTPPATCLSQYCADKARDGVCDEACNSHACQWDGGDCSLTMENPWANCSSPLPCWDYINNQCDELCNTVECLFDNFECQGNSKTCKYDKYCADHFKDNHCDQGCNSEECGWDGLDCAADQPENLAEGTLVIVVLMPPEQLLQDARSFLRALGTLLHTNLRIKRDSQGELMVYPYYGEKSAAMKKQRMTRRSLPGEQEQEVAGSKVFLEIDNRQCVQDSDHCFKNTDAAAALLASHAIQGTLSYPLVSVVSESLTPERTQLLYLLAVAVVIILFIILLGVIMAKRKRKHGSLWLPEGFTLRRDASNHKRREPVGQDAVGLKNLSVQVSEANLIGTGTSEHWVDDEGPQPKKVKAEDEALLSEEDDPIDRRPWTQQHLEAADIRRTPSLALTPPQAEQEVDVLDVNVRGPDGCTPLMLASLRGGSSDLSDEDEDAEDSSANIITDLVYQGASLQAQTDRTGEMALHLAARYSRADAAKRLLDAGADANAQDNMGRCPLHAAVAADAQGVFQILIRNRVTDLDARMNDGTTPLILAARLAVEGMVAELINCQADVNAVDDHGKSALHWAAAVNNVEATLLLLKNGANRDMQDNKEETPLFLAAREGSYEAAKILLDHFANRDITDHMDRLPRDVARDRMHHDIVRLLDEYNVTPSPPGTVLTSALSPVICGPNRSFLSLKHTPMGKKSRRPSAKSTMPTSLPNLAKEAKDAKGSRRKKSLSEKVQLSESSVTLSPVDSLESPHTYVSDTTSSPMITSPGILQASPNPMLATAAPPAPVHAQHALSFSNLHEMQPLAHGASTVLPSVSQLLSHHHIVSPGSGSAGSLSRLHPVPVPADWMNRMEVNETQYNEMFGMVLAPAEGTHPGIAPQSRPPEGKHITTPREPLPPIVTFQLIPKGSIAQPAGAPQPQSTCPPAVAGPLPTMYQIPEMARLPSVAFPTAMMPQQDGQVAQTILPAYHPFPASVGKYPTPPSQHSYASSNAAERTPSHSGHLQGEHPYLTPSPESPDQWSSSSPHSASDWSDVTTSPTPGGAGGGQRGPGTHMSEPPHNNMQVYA
Sequence of Torsin-1A-interacting protein 2 (Homo sapiens) (Q8NFQ8 whole entry, looked up): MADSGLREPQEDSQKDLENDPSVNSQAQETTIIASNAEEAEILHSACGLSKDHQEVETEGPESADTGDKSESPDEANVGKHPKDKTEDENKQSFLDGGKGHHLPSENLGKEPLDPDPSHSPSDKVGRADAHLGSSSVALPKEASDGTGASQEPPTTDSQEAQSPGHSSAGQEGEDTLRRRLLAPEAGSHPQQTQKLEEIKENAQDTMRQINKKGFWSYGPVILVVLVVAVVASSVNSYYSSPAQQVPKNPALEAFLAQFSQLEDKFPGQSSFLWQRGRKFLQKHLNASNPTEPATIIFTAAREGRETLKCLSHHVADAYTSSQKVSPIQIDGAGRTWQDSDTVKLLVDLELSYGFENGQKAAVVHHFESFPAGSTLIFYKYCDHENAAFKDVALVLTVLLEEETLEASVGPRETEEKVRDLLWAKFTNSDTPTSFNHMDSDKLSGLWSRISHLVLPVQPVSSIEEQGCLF
Sequence of Pro-neuregulin-1, membrane-bound isoform (Homo sapiens) (Q02297 whole entry, looked up, the tested form may be a part, canonical isoform): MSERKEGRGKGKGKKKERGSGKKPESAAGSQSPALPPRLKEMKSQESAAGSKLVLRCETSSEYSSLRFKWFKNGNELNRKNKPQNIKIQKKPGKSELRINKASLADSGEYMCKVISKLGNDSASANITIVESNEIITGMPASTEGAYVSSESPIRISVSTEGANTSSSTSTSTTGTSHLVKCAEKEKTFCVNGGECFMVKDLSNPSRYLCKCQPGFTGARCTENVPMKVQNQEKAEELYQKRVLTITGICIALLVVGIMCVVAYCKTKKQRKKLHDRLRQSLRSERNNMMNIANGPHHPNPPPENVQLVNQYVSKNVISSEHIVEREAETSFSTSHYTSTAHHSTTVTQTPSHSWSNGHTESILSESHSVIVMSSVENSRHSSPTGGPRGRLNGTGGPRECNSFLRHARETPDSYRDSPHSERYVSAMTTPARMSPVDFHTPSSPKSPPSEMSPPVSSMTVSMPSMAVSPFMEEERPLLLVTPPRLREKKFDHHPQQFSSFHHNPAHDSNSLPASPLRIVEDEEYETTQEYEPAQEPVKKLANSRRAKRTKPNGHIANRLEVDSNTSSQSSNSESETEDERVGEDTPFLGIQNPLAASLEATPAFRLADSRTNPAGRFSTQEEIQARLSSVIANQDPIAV

Regarding `COC(=O)C(CC#Cc1ccc2c(c1)[C@]1(C(=O)N2)[C@H](C(=O)Nc2nc3ccccc3s2)[C@H]2C(=O)O[C@H](c3ccccc3)[C@H](c3ccccc3)N2[C@@H]1c1ccc(O)cc1)C(=O)OC`, the composite z-score in assay [1] is -0.485; in [2] it was 0.919; in [3] it was 0.0495; in assay [4], 0.621; in assay [5], 1.33; in assay [6], 1.37. For the same compound, the composite z-score in [7] was 1.36; in assay [9], 0.688; in [10] it was -0.0618; in [11], 1.55; in assay [15], 2.82; in assay [17], -0.0258. The composite z-score turned out to be 0.709 in assay [18], 1.03 in [19] and 0.221 in [20]. The z-score was 1.28 (inactive) in [8]; 0.424 (inactive) in [12]; 0.301 (inactive) in [13]; 0.746 (inactive) in assay [14]; -1.05 (inactive) in [16].
As for `COc1cc(NN2C(C(O)c3ccco3)C=CC3C(=O)N(c4ccccc4)C(=O)C32)cc(OC)c1OC` (stereo not given), the composite z-score in [1] was -0.178; in [2], -0.218; in assay [3], -0.116; in assay [4] it was 0.127; in [5], 0.723; in assay [6] it was 1.18. Further, the composite z-score in assay [7] is 1.21; in [9], 0.162; in assay [10], -0.0215; in [11], 0.216; in assay [15], 2.41; in assay [17] it was -0.2. Further, the composite z-score in assay [18] was 0.0945; in assay [19] it was 0.703; in [20] it was -0.0688. Besides, the z-score in assay [8] was 0.889 (inactive); in [12] it was 0.602 (inactive); in [13] it was 0.0991 (inactive); in assay [14], -0.234 (inactive); in assay [16], -1.18 (inactive).
Regarding `C=C(/C(=C/C[C@H](OC(C)=O)c1ccccc1OCCO)c1cnc2ccccc2c1)C(C)C`, the composite z-score in assay [1] is 0.168; in [2], 0.126; in assay [3] it was -0.0419; in assay [4], 0.324; in [5], 0.775; in assay [6], 0.586. Also, the composite z-score is 0.87 in [7]; 0.0254 in [9]; 0.0274 in assay [10]; 0.491 in assay [11]; 1.85 in assay [15]; -0.0251 in assay [17]. Also, the composite z-score in [18] was 1.24; in [19], 0.909; in assay [20], -0.044. The z-score in assay [8] was -0.607 (inactive); in [12] it was 0.0556 (inactive); in assay [13] it was -0.0759 (inactive); in assay [14] it was 1.11 (inactive); in assay [16], -0.0733 (inactive).
On to `CC(=O)NCCCC[C@@H]1NC(=O)[C@H]2C[C@@H](C(=O)NCCCCCCNC(=O)CS)[C@@H](c3ccc(O)cc3)N2C1=O`, for which the composite z-score in [1] was 0.993; in assay [2], 1.42; in assay [3] it was -0.0049; in assay [4], 0.545; in assay [5] it was -0.721; in assay [6], 0.824. Also, the composite z-score in assay [7] was 1.47; in [9] it was -0.555; in assay [10], -0.108; in [11], 1.15; in [15], 3.13; in assay [17] it was 0.0283. Also, the values for the composite z-score in [18], in assay [19] and in [20] were -0.773, -0.372 and -0.258, respectively. Moreover, the z-score in assay [8] was 0.659 (inactive); in assay [12] it was 1.2 (inactive); in assay [13], 0.686 (inactive); in assay [14] it was 0.983 (inactive); in assay [16] it was 0.189 (inactive).
With `C=CCNC(=O)[C@@H]1[C@H]2C(=O)O[C@H](c3ccccc3)[C@H](c3ccccc3)N2[C@H](c2ccc(OCCO)cc2)[C@@]12C(=O)Nc1ccc(C#CCC(C(=O)OC)C(=O)OC)cc12`, the composite z-score in [1] turned out to be 0.148; in assay [2], 0.694; in assay [3], 0.0185; in assay [4], 0.721; in assay [5], 0.89; in [6], 1.81. In addition, the composite z-score was determined as 1.3 in assay [7]; 0.452 in assay [9]; 0.0505 in [10]; 1.53 in assay [11]; 3.04 in [15]; 0.0869 in assay [17]. Also, the composite z-score is 1.31 in assay [18], 0.981 in [19] and -0.0466 in assay [20]. Besides, the z-score in assay [8] was 0.141 (inactive); in assay [12], 1.87 (inactive); in assay [13], 2.03 (inactive); in [14], 3.83 (inactive); in assay [16] it was 1.92 (inactive).
